From the supplement of paper PMC11732987, “Enantioselective OTUD7B fragment discovery through chemoproteomics screening and high-throughput optimisation” (Communications Chemistry, 2025)

How the values were obtained:
Assay in all cases: log2 ratio of Biotin-Ahx-Ub-VS probe labelling (fragment/DMSO); higher = less target engagement (more negative = stronger competition), active = hit call of the paper (q ≤ 0.05, log2 ratio ≤ -1)
Conditions in all cases: compound concentration: 200 uM; treatment time: 3 h
USP42 = target: T1, USP42 (UniProt Q9H9J4)
T1 sequence (whole entry): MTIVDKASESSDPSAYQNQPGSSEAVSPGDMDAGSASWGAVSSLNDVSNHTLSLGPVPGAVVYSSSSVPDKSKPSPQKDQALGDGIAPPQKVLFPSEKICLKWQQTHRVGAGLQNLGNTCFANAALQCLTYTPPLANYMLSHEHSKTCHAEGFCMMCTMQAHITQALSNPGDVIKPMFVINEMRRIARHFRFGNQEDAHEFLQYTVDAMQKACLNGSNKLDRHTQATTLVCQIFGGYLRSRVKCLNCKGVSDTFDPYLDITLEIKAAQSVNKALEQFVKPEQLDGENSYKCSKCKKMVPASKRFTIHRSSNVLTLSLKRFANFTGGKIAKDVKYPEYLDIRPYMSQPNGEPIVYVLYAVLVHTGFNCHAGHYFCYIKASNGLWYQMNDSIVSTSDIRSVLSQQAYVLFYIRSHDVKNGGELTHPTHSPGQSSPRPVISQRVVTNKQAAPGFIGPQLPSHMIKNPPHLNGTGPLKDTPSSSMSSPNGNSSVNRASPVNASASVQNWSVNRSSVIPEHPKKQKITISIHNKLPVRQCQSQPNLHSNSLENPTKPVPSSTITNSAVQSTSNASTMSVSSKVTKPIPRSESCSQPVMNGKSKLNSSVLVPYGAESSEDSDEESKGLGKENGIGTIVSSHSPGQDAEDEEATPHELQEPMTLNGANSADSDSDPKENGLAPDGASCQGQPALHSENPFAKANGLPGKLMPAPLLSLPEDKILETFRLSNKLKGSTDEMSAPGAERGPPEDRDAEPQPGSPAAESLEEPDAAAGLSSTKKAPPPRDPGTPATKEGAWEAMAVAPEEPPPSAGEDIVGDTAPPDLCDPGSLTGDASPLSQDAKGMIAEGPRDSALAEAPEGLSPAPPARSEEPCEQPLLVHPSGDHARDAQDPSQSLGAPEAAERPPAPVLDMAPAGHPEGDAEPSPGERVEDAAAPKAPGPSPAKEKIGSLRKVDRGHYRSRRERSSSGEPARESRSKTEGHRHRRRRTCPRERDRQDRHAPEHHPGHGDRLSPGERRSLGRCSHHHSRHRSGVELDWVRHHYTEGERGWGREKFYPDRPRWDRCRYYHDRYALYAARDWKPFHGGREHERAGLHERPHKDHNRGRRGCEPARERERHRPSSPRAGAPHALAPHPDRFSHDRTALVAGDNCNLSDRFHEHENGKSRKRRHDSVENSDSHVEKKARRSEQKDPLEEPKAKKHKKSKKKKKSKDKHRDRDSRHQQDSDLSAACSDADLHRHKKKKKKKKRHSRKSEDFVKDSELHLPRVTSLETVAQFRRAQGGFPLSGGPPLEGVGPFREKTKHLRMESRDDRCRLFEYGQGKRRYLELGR
Summary of the method: (§1)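 HEK293T lysate (495 µg per sample, in Tris/CHAPS/IGEPAL buffer with protease inhibitors) was treated in triplicate with fragment at 200 µM or with DMSO for 3 h. It was then treated with Biotin-Ahx-Ub-VS (0.5 µM final) for 1 h. Labelled DUBs were NeutrAvidin-enriched, digested with LysC and trypsin, and run by diaPASEF LC-MS/MS. Spectronaut label-free quantities were global-median-normalised. Values are average log2 ratios fragment/DMSO by unpaired t-test, using proteins with ≥2 unique peptides.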

USP46 = USP46 (UniProt P62068)
Summary of the method: as §1

USP47 = target: T2, USP47 (UniProt Q96K76)
T2 sequence (whole entry): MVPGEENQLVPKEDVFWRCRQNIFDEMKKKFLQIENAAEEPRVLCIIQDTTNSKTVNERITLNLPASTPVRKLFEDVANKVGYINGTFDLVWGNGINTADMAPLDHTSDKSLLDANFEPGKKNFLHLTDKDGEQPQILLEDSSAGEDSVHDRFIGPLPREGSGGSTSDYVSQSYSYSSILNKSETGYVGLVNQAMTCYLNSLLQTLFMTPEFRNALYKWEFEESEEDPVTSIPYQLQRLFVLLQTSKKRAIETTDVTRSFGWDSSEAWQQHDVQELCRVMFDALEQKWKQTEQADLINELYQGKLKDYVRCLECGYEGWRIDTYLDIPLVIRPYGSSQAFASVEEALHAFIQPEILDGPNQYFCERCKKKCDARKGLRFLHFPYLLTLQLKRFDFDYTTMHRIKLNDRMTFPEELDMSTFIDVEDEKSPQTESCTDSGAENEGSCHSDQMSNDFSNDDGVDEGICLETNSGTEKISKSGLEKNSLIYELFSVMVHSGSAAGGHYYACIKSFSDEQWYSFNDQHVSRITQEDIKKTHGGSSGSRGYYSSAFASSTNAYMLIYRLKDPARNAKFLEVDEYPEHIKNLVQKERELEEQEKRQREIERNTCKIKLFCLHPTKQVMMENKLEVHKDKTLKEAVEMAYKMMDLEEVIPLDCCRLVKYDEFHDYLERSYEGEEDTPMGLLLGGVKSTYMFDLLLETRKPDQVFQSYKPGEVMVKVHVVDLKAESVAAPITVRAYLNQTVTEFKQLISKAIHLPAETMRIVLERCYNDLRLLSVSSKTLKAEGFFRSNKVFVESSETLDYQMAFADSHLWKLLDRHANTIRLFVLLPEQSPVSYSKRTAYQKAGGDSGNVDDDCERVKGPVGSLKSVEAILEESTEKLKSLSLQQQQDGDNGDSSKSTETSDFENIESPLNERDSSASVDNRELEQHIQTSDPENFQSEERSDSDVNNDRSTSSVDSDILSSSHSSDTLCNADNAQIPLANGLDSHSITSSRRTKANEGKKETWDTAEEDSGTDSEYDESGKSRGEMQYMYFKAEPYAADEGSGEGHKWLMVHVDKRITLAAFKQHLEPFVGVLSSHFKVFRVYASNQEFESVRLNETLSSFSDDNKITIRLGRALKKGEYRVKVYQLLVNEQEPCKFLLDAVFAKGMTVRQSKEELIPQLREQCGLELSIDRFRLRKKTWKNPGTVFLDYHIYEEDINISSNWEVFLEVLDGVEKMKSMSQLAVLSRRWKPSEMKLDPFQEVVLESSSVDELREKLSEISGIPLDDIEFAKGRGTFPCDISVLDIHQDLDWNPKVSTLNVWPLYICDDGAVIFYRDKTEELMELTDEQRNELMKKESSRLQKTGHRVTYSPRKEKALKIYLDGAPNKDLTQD
Summary of the method: as §1

USP48 = target: T3, USP48 (UniProt Q86UV5)
T3 sequence (whole entry): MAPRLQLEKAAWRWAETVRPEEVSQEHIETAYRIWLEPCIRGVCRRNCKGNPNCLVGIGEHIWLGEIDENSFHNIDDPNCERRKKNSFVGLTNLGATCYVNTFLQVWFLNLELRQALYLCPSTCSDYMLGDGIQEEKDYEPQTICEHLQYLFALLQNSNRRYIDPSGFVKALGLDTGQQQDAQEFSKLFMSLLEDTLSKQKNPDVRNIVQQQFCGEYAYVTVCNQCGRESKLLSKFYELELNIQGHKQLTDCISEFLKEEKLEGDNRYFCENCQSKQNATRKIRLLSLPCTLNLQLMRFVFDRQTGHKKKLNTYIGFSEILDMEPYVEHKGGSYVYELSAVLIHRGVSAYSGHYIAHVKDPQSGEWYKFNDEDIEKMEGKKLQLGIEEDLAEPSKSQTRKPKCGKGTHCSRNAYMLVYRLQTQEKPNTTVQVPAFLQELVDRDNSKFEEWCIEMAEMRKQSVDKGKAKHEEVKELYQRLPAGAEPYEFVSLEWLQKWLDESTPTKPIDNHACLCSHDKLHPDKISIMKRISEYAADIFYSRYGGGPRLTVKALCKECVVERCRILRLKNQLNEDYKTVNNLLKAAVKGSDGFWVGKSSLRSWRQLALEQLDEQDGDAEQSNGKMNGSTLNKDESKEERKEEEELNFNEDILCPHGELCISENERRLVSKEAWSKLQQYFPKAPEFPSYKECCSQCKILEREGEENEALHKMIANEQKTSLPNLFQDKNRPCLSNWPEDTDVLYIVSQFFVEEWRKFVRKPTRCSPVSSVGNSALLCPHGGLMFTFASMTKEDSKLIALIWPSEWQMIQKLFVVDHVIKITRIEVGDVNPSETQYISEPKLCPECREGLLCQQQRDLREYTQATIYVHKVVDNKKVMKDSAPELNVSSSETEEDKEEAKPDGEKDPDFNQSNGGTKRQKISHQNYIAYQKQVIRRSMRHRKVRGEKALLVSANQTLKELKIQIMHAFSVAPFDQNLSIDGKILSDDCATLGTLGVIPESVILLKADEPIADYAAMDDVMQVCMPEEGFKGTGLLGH
Summary of the method: as §1

USP5 = target: T4, USP5 (UniProt P45974)
T4 sequence (whole entry): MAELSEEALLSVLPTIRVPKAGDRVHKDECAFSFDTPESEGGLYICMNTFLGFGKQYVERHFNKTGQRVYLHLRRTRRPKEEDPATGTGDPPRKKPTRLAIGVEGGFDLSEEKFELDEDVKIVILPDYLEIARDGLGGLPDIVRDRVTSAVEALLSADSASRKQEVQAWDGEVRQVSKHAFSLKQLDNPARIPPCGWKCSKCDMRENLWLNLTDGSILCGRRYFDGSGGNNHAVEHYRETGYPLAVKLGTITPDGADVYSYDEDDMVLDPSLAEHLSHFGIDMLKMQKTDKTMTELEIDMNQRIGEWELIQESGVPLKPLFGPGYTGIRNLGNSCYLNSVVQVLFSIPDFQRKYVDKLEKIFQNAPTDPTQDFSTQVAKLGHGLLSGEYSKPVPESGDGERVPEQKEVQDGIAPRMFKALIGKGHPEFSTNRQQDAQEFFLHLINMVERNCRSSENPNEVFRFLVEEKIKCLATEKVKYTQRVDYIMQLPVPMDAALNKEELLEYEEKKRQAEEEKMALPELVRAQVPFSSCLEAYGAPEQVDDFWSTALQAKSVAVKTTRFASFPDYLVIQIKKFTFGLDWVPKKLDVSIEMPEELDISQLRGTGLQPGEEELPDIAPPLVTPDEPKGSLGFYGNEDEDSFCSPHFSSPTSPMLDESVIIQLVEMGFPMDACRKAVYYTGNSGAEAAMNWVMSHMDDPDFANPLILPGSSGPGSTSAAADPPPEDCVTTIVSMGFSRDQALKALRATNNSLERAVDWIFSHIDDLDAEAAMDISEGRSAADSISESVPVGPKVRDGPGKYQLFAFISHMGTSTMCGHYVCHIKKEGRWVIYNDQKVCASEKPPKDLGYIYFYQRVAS
Summary of the method: as §1

USP54 = USP54 (UniProt Q70EL1)
Summary of the method: as §1

USP7 = USP7 (UniProt Q93009)
Summary of the method: as §1

USP8 = target: T5, USP8 (UniProt P40818)
T5 sequence (whole entry): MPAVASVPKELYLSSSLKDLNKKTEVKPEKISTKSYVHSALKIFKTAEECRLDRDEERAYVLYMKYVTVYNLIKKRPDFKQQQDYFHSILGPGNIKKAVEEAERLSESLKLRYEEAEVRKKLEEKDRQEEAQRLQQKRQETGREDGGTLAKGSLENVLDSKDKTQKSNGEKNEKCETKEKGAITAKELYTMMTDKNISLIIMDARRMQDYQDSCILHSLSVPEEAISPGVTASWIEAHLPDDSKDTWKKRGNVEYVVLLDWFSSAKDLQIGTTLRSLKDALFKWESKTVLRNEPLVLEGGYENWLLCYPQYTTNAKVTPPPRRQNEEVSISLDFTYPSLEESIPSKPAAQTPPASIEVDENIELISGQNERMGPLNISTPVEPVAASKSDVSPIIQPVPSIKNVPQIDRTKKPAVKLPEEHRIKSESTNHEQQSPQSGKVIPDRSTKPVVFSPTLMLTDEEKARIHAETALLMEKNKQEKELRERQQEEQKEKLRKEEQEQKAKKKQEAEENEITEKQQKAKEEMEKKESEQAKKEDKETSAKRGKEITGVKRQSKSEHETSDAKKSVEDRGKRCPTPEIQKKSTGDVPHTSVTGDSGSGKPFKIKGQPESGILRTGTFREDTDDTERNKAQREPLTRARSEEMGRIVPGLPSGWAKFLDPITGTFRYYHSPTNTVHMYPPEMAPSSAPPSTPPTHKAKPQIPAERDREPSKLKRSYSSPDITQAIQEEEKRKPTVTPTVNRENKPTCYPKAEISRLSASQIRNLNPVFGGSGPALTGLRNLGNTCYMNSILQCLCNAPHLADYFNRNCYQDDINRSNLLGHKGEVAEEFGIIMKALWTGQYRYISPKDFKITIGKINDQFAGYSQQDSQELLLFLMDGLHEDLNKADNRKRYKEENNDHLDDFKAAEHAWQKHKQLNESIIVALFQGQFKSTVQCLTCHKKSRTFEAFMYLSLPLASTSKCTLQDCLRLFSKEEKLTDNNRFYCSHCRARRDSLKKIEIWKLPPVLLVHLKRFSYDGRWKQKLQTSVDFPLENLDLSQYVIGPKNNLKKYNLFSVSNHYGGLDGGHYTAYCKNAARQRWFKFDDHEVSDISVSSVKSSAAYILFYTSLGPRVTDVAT
Summary of the method: as §1

USP9X = USP9X (UniProt Q93008)
Summary of the method: as §1

UniProt O00487 = target: UniProt O00487
Summary of the method: as §1

Measured: log2 ratio of Biotin-Ahx-Ub-VS probe labelling

USP7, sequence (Q93009 whole entry, looked up): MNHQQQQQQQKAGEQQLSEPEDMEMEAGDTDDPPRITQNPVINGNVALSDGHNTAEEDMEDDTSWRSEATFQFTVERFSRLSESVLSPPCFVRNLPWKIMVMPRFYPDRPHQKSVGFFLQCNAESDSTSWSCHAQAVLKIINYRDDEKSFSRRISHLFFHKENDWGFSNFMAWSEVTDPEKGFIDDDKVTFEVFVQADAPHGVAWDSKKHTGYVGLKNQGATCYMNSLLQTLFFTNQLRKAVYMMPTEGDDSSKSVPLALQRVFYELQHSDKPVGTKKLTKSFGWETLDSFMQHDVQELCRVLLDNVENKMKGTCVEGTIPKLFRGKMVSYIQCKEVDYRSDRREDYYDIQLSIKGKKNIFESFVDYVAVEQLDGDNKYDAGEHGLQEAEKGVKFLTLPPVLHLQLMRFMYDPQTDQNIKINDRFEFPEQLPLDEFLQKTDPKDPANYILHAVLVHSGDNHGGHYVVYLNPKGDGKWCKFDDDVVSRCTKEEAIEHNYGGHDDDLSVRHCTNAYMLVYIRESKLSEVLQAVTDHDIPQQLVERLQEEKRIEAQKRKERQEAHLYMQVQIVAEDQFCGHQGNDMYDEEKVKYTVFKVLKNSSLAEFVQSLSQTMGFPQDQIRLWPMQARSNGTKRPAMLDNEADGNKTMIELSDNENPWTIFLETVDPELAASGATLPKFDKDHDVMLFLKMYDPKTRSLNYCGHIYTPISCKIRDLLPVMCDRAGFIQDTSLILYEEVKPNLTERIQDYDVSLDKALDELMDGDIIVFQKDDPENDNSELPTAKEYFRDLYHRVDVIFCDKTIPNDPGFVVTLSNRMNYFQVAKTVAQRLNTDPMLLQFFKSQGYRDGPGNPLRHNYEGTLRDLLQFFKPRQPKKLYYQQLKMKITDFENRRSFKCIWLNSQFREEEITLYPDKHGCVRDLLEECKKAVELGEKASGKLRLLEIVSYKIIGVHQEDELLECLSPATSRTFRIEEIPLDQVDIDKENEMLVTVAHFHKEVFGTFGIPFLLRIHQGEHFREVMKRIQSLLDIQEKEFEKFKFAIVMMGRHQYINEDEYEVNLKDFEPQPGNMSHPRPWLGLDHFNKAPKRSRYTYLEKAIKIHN
USP46, sequence (P62068 whole entry): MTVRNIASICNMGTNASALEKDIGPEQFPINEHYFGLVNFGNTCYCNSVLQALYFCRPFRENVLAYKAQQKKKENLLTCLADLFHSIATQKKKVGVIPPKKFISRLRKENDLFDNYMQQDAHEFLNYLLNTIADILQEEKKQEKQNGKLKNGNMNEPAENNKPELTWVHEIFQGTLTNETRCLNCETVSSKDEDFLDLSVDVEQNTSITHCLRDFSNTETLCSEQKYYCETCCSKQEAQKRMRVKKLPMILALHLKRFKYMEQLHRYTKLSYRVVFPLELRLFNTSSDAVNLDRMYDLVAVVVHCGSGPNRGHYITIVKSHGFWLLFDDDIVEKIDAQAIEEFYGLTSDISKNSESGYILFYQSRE
USP9X, sequence (Q93008 whole entry): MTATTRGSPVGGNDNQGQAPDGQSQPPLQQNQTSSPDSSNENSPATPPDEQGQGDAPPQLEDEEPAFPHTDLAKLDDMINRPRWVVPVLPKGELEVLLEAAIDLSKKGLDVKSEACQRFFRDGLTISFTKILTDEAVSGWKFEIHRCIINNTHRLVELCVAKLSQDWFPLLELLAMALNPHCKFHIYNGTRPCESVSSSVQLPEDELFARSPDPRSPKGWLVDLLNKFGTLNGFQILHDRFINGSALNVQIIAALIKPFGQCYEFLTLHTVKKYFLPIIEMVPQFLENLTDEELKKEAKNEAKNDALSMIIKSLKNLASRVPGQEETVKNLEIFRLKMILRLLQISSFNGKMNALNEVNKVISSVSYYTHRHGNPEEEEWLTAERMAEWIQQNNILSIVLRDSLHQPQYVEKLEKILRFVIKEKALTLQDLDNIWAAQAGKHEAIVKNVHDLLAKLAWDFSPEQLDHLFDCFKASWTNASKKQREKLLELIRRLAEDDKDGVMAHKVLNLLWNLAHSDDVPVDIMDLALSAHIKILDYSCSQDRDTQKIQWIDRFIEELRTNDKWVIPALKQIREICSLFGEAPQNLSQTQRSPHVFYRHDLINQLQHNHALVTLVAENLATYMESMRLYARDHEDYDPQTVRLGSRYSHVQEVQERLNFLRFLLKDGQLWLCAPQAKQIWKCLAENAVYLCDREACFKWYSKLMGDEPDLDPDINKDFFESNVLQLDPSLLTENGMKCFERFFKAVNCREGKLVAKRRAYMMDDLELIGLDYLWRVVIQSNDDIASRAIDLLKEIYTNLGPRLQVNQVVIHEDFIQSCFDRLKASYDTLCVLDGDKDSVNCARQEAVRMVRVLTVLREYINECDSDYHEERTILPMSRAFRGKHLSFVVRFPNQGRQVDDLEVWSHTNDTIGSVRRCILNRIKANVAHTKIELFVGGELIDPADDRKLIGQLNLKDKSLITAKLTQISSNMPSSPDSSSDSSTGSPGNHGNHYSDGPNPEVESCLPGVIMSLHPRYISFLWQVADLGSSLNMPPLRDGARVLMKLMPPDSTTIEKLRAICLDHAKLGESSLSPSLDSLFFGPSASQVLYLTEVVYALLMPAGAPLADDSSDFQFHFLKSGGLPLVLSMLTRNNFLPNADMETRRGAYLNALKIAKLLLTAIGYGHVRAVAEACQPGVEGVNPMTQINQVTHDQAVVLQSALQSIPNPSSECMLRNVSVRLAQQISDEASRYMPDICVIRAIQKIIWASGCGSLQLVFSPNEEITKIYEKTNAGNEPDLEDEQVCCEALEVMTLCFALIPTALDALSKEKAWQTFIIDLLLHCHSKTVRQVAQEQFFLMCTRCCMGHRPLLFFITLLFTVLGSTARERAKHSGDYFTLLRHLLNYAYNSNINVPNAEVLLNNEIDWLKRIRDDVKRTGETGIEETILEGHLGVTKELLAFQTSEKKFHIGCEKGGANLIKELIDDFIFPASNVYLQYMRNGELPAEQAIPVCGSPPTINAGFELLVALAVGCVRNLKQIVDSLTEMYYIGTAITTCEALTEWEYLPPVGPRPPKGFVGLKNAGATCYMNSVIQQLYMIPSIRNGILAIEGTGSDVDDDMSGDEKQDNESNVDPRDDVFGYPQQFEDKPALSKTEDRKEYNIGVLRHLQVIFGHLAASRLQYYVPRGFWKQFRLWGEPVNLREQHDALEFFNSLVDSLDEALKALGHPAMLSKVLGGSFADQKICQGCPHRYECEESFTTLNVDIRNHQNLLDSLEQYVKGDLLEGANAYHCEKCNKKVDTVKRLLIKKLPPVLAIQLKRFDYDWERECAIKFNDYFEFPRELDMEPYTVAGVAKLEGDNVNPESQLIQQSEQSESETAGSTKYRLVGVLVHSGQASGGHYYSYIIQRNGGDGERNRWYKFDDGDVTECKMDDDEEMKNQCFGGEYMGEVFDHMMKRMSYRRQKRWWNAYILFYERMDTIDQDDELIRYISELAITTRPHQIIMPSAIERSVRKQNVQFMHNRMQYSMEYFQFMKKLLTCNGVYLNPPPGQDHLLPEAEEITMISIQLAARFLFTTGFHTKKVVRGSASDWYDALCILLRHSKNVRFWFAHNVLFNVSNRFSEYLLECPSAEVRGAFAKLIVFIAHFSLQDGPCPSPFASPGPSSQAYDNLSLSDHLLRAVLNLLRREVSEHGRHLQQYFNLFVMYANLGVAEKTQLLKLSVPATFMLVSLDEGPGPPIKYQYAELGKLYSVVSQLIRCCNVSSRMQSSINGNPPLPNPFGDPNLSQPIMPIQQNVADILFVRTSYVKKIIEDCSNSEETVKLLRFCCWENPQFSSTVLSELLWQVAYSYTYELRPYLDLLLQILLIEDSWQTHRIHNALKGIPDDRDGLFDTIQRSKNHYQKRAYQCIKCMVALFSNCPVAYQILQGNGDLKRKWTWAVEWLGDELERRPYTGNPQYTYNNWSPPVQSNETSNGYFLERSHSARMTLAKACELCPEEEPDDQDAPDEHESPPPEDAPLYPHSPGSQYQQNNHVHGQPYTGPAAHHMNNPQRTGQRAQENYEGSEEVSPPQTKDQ
UniProt O00487, sequence (O00487 whole entry): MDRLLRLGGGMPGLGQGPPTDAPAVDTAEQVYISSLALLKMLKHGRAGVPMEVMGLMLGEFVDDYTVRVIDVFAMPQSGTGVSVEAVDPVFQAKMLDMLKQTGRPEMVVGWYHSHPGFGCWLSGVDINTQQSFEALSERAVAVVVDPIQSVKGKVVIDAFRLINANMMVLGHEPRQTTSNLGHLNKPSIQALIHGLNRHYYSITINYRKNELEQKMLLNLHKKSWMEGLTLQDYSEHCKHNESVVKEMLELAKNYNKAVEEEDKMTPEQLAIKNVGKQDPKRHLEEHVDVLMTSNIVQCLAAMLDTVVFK

CCC(NC(=O)CCl)c1ccc(Cl)cc1 (stereo not given)
inactive: USP42 0.358 | USP46 -0.00255 | USP47 -0.558 | USP48 -0.293 | USP5 0.0661 | USP54 0.671 | USP7 -0.195 | USP8 -0.0586 | USP9X -0.112 | UniProt O00487 0.0429
